Inconclusive results are not listed. Calls of active or inactive are those of the source. The calls were made as follows: active = hit-call score of the fitted dose curve at least 0.9, where 1 is the maximum; inactive = score below 0.9.
These compounds were tested against human ROCK1 AGC Kinase, ROCK1 (gene 6093) (UniProt Q13464) (assay: ERF_FR_ENZ_hROCK1: Eurofins (ERF) Enzymatic Radiometric [Km ATP] KinaseProfiler LeadHunter Assay for human ROCK1 AGC Kinase).
Method: ERF_FR_ENZ_hROCK1 is a biochemical, single-readout assay that uses extracted gene-proteins in a cell-free assay. Measurements were taken 0.33 hour after chemical dosing in a 96-well plate. See ROCK1 Human AGC Kinase Enzymatic LANCE Assay [Km ATP], Cerep.ERF_FR_ENZ_hROCK1 is an assay component calculated from the ERF_FR_ENZ_hROCK1 assay. It is designed to measure enzyme activity using a type of enzyme reporter as detected by fluorescence intensity with LANCE technology.Data from the assay component ERF_FR_ENZ_hROCK1 was analyzed at the assay endpoint, ERF_FR_ENZ_hROCK1, in the positive analysis fitting direction relative to DMSO as the negative control and baseline of activity. Using a type of enzyme reporter, loss-of-signal activity can be used to understand changes in enzymatic activity as they relate to gene ROCK1. To generalize the intended target to other relatable targets, this assay endpoint is annotated to the kinase intended target family, where the subfamily is serine/threonine kinase.
ROCK-I (h) is incubated with 8 mM MOPS pH 7.0, 0.2 mM EDTA, 30 uM […], 10 mM MgAcetate and [gamma-33P]-ATP (specific activity and concentration as required). The reaction is initiated by the addition of the Mg/ATP mix. After incubation for 40 minutes at room temperature, the reaction is stopped by the addition of phosphoric acid to a concentration of 0.5%. […]

human ROCK1 AGC Kinase, ROCK1 (gene 6093), sequence (Q13464 whole entry, looked up): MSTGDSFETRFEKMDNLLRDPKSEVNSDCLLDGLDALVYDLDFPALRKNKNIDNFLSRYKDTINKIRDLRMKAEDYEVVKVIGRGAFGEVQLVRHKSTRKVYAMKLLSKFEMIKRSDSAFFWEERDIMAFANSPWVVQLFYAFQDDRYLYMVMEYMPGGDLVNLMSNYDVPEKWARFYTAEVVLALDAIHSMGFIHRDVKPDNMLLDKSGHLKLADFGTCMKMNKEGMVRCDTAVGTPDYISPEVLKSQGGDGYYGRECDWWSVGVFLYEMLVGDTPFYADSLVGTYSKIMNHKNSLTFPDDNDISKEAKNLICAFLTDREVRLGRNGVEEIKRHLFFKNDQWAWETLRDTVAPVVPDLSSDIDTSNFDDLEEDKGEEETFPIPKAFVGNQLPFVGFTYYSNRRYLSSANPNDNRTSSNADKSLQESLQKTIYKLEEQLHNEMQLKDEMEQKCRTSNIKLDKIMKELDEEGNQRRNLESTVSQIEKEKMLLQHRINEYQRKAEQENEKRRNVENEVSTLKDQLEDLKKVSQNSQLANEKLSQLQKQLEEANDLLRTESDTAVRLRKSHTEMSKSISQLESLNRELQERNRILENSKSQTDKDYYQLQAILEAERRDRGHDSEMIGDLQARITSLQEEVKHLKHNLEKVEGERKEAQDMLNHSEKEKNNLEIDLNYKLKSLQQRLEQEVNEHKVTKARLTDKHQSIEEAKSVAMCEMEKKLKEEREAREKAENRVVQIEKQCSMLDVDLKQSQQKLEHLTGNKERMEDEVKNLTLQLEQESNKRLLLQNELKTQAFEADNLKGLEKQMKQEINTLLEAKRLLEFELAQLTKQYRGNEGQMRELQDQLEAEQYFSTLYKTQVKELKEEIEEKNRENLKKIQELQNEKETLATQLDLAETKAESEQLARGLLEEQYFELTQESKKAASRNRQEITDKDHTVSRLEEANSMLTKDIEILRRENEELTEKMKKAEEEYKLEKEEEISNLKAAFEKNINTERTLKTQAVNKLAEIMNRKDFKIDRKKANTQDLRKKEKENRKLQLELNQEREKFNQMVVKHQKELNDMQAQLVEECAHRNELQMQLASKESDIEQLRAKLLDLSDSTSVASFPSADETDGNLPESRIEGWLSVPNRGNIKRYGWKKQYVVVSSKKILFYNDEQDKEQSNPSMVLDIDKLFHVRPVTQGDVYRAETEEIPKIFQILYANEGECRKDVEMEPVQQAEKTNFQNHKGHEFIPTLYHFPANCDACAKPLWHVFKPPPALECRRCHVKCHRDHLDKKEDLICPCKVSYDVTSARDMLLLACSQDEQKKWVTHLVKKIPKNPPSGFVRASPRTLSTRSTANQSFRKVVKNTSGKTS

Which outcome does the source give for `COc1cc(CCC(=O)CC(=O)CCc2ccc(O)c(OC)c2)ccc1O` here?
The outcome was “inactive”.

With `O=C(/C=C/c1ccc(O)cc1)CC(=O)/C=C/c1ccc(O)cc1` as the compound, how does the outcome read?
The outcome was “inactive”.
